Data on 101 molecules can be found in PubChem BioAssay AID1835 (Johns Hopkins Ion Channel Center, 2009).

About 750 (31%) of roughly 2,400 compounds were called active.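 Rule for the calls: active = median signal gain over dofetilide-blocked control wells reaching their mean plus 3 SD, so readout 1 at least 0; inactive = the rest.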 Some of the results follow.

The target in the test is Voltage-gated inwardly rectifying potassium channel KCNH2 (Homo sapiens) (UniProt Q12809). As to the kind of experiment: hERG protection against dofetilide inhibition, confirmation, cell-based, thallium flux, duplicate retest, dofetilide IC70 (AID 1835). The following applies: hERG cell line, FluxOR thallium flux, dofetilide-blocked; at 10 µM; stronger effect = higher value.
Chain of Voltage-gated inwardly rectifying potassium channel KCNH2 (Homo sapiens) (Q12809 whole entry, looked up): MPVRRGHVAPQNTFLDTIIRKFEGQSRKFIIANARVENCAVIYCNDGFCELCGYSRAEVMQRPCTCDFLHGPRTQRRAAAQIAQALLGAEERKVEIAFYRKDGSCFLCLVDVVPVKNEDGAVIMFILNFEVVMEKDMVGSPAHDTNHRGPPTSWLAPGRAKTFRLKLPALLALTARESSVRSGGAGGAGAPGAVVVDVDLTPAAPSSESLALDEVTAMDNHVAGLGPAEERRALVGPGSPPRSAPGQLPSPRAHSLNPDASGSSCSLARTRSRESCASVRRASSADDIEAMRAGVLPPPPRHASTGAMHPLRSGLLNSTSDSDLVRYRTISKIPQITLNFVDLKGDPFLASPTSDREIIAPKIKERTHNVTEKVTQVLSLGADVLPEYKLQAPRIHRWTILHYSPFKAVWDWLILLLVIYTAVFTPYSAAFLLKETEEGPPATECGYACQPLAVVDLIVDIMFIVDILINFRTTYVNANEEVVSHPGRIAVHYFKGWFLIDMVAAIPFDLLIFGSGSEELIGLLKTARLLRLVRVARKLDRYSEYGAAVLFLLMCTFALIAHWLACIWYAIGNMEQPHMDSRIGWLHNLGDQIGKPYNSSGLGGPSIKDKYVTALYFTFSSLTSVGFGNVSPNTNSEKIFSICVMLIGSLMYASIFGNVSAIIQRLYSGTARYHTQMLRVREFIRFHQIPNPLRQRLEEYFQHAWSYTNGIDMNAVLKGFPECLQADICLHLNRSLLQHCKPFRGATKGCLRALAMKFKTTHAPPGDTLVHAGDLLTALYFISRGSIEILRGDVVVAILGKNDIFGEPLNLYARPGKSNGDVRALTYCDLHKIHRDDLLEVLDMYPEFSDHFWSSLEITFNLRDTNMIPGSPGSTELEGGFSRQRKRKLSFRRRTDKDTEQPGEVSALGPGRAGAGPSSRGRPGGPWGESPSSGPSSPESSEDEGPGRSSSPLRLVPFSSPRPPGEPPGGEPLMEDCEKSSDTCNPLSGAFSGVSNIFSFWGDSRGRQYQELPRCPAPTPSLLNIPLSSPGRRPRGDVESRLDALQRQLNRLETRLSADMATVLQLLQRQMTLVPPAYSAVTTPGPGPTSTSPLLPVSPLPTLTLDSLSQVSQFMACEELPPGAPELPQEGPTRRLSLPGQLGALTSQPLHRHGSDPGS
In the case of `COc1cc(C(=O)Nc2ccc(O)cc2C(=O)O)ccc1OC(C)=O`, the activity increase over dofetilide control, less the hit threshold is 1% (active).
Turning to `COc1ccc(NC(=O)COC(=O)c2c(C)noc2C)c(OC)c1`, the activity increase over dofetilide control, less the hit threshold was -2% (inactive).
The value for `COC(=O)CSc1nc2c(c(-c3ccc(C)o3)c1C#N)CCCC2` was -18% (inactive); that for `CC1(C)CC(NC(=O)c2ccc(Cl)cc2Cl)CC(C)(C)N1` was 2% (active); that for `CCC(=O)NC(c1cccs1)c1ccc2cccnc2c1O` (stereo unspecified) was -8% (inactive).
The value for `CCN(CC)CCCN1C(=O)c2oc3ccccc3c(=O)c2C1c1cccs1` (stereo unspecified) was 28% (active); that for `Cc1ccc(C(C)C)cc1OCC(=O)Nc1ccc(N2CCCCC2)cc1` was -11% (inactive).
In the case of `CCC(=O)N(CC)c1nc(-c2ccc(OC)cc2)cs1`, the activity increase over dofetilide control, less the hit threshold is 17% (active).
In the case of `O=C(NN1C(=O)C2C(c3ccccc3)C=CC(c3ccccc3)C2C1=O)c1cccc(Br)c1` (stereo unspecified) it was -54% (inactive); in that of `CCn1ncc(Cl)c1C(=O)NC(=S)Nc1ccccc1Br`, 46% (active); in that of `CC(=O)c1cc(N2CCC(C(=O)O)CC2)ccc1[N+](=O)[O-]`, -22% (inactive).
In the case of `O=C(COC(=O)c1cc(S(=O)(=O)NCc2ccccc2)ccc1O)NCc1ccccc1` it was -7% (inactive); in that of `COc1cccc([C@@H]2Oc3ccc(OC)cc3C(=O)[C@H]2OC(=O)NCc2ccc3c(c2)OCO3)c1`, 5% (active); in that of `O=C(OCCNc1ccc(C(F)(F)F)cc1[N+](=O)[O-])c1cc2ccccc2oc1=O`, -10% (inactive).
The value for `Cc1cc(C(=O)NCCN2C(=O)S/C(=C\c3cccs3)C2=O)ccc1[N+](=O)[O-]` was -1% (inactive).
On to `CCOC(=O)c1sc2nc(Cc3ccc(Cl)cc3)[nH]c(=S)c2c1C`, for which the activity increase over dofetilide control, less the hit threshold was 52% (active).
In the case of `Cc1c(C)n(CCN(C)C)c2ccc(C(=O)OCCN(C)C)cc12` it was -7% (inactive); in that of `CCc1nnc(NC(=O)COc2ccc([N+](=O)[O-])cc2)s1`, -11% (inactive); in that of `Cc1cc(-c2cccnc2)c(C#N)c(SCc2cccc(F)c2)n1`, -15% (inactive).
As for `CCN(CC)CCCNC(=O)c1cn(-c2cccc(OC)c2)c(=O)c2ccccc12`, the activity increase over dofetilide control, less the hit threshold is -16% (inactive).
For the molecule `CCOC(=O)Cc1csc(NC(=S)NC(=O)c2ccccc2Br)n1`, the activity increase over dofetilide control, less the hit threshold is 22% (active).
On to `CCOC(=O)Cc1nc2ccccc2o1`, for which the activity increase over dofetilide control, less the hit threshold was 5% (active).
In the case of `O=C(/C=C/c1ccccc1)Nc1ccc(C(=O)N2CCCCC2)cc1` it was -14% (inactive); in that of `COc1cccc(CN(C)CC2CCCN(CCc3ccc(Cl)cc3)C2)c1OC` (stereo unspecified), -31% (inactive); in that of `CCCCNC(=O)N1CCCC(C(=O)c2cc(C)c(OC)c(C)c2)C1` (stereo unspecified), -22% (inactive).
Regarding `CCc1ccc(C(C)NC(=O)C2CCCC2)cc1` (stereo unspecified), the activity increase over dofetilide control, less the hit threshold is 1% (active).
The value for `CCC(C)Sc1nc2c([nH]c3ccccc32)c(=O)n1C` (stereo unspecified) was -5% (inactive); that for `Cn1cc(/C=N/n2cnc3scc(-c4ccc(Cl)cc4)c3c2=O)c2ccccc21` was -10% (inactive).
As for `Cn1c(=S)[nH]c2scc(-c3cccs3)c2c1=O`, the activity increase over dofetilide control, less the hit threshold was 60% (active).
In the case of `Cc1ccc(C)c(NC(=O)C2C3CCCC2C3c2ccccc2)c1` (stereo unspecified) it was -16% (inactive); in that of `O=C(/C=C/Nc1ccccc1)C(F)(F)F`, -14% (inactive).
As to `CN1C(=O)/C(=N\OC(=O)c2cccc3ccccc23)c2ccccc21`, the activity increase over dofetilide control, less the hit threshold is 15% (active).
The value for `O=C(N1CCOCC1)N1CCC(n2nnc3ccccc32)CC1` was -8% (inactive).
In the case of `Brc1ccc(C2=CC(c3ccco3)n3nnnc3N2)cc1` (stereo unspecified) it was -13% (inactive); in that of `Cc1nnc(SCC2=C(C(=O)O)N3C(=O)C(NC(=O)Cn4nc(C(F)F)cc4C)C3SC2)s1` (stereo unspecified), -5% (inactive); in that of `S=C(NCc1ccco1)N1CCN(c2nc(-c3ccccc3)cs2)CC1`, -13% (inactive).
In the case of `O=C(Nc1cccc(Br)c1)C1CCCC1` it was -11% (inactive); in that of `O=C(CCSCCc1ccccn1)Nc1cccc([N+](=O)[O-])c1`, -4% (inactive); in that of `COc1ccc(C(=O)CSc2nnc3ccc(-c4ccccn4)nn23)cc1`, -11% (inactive).
On to `O=C(NC(=S)N1CCc2ccccc21)c1ccccc1Br`, for which the activity increase over dofetilide control, less the hit threshold was 92% (active).
Take `COc1ccc(Cl)cc1C(=O)NNC(=S)NC(=O)/C=C/c1ccco1`: the activity increase over dofetilide control, less the hit threshold was -4% (inactive).
For `CS(=O)(=O)Nc1cccc(-c2cn3ccccc3n2)c1`, the activity increase over dofetilide control, less the hit threshold was -13% (inactive).
`O=C(Nc1ccc(Cl)cc1)Nn1cnnc1`: the activity increase over dofetilide control, less the hit threshold was -14% (inactive).
In the case of `C/C(=N\NC(N)=S)c1ccncc1` it was -3% (inactive); in that of `O=C(C1CC1)N1N=C(c2ccccc2)CC1(O)C(F)(F)C(F)(F)F` (stereo unspecified), -11% (inactive); in that of `COc1ccc(S(=O)(=O)Nc2ccc(O)c3ccccc23)cc1`, -21% (inactive).
As for `COc1ccc(/C=C2\SC(c3ccc(C)cc3)=NC2=O)cc1OC`, the activity increase over dofetilide control, less the hit threshold was 112% (active).
In the case of `CCCCN(CCCC)C(=S)NC(=O)c1ccccc1Cl`, the activity increase over dofetilide control, less the hit threshold is 83% (active).
Take `COC(=O)c1ccc(Cn2cnc3c(cnn3-c3ccc(Cl)cc3)c2=O)o1`: the activity increase over dofetilide control, less the hit threshold is -2% (inactive).
In the case of `O=C(COC(=O)C1C2CC3OC(=O)C1C3C2)Nc1ccc(Cl)cc1` (stereo unspecified) it was -17% (inactive).
The value for `COc1ccc(C(=O)CC(=O)C(=O)Nc2ccccc2Cl)cc1` was 31% (active); that for `Nn1c(SCC(=O)Nc2ccc(F)cc2)nnc1C1CCCCC1` was -24% (inactive); that for `COC(=O)C1CCCN1C(=O)COc1ccc(Cl)cc1Br` (stereo unspecified) was -7% (inactive).
Turning to `COc1ccc(NC(=O)CC23CC4CC(CC(C4)C2)C3)cn1`, the activity increase over dofetilide control, less the hit threshold was -17% (inactive).
Take `Cc1ccc(Cl)cc1NC(=O)COC(=O)c1ccccc1O`: the activity increase over dofetilide control, less the hit threshold was -10% (inactive).
The value for `O=C(/C=C/Nc1ccc(F)c(F)c1)c1cccs1` was -18% (inactive); that for `O=C(Nc1nc2c(Br)cc(Br)cc2c(=O)s1)C1CCC1` was 1% (active).
Regarding `CS(=O)(=O)N1CCC(C(=O)Nc2c(F)cccc2F)CC1`, the activity increase over dofetilide control, less the hit threshold is -6% (inactive).
On to `S=c1[nH]c2ccccc2c2ccccc12`, for which the activity increase over dofetilide control, less the hit threshold was -3% (inactive).
For the molecule `Cc1ccc(/C=N/NC(=O)c2cc(-c3ccncc3)nc3ccccc23)o1`, the activity increase over dofetilide control, less the hit threshold is -22% (inactive).
The value for `CCCn1c(SCC(N)=O)nc2c(c1=O)C1(CCCC1)Cc1ccccc1-2` was 2% (active); that for `Cc1cccc(/N=C/c2sc3ccccc3c2O)n1` was -13% (inactive).
In the case of `Cc1occc1C(=O)Nc1cccc([N+](=O)[O-])c1`, the activity increase over dofetilide control, less the hit threshold is -20% (inactive).
The value for `COc1ccc(OCC(=O)Nc2c3c(nn2-c2ccc(OC)cc2)CS(=O)(=O)C3)cc1` was -18% (inactive); that for `Cc1ccc(C(=O)O)cc1-c1ccc(/C=C2\SC(=O)N(CC(=O)Nc3ccccc3)C2=O)o1` was 87% (active).
In the case of `Cc1ccc(F)cc1CNC(=O)C1CCC(=O)N(C2CC2)C1` (stereo unspecified) it was -7% (inactive).
The value for `CCCc1cc(C(=O)NNC(=S)Nc2cccc(C)c2)cs1` was -22% (inactive); that for `O=C(NC(=S)Nc1nc(-c2cccc([N+](=O)[O-])c2)cs1)c1ccccc1Cl` was -1% (inactive); that for `CCOC(=O)c1sc(NN=C(C(=O)OC)C(=O)OC)c(C(=O)OCC)c1C` was 19% (active).
As for `C/C(=N\NC(=O)c1cc2ccccc2cc1O)c1ccccn1`, the activity increase over dofetilide control, less the hit threshold is -10% (inactive).
`O=c1c(-c2ccc(Cl)cc2)[n+]([O-])c2ccccc2n1O`: the activity increase over dofetilide control, less the hit threshold is 64% (active).
In the case of `Cc1cccc(N/C(N)=N/c2nc(C)cc(=O)[nH]2)c1` it was -9% (inactive); in that of `CCOC(=O)c1sc(NC(=S)NC(=O)c2ccco2)nc1C`, 7% (active); in that of `C=CCn1c(SCc2ccc(C(=O)O)cc2)nc2sc(C)c(C)c2c1=O`, 20% (active).
The value for `CC(C)Sc1nc2ccccc2n2cnnc12` was -2% (inactive); that for `Cc1cc(=O)[nH]c(N/N=C2/CCCC/C2=C\c2ccccc2)n1` was -9% (inactive).
In the case of `Oc1oc(-c2cccc3ccccc23)nc1/C=N/c1nccs1`, the activity increase over dofetilide control, less the hit threshold was 4% (active).
In the case of `CCNC(=S)Nc1scc(-c2ccccc2)c1C(=O)OCC` it was 5% (active); in that of `O=C(NNC(=S)Nc1ccccc1)c1cccc(S(=O)(=O)N2CCOCC2)c1`, -12% (inactive).
For `S=c1[nH]nc(-c2ccccc2)n1/N=C/c1ccc(-c2ccccc2Cl)o1`, the activity increase over dofetilide control, less the hit threshold is -4% (inactive).
The value for `CCOC(=O)N/N=C\c1ccc(-c2cc(Cl)ccc2Cl)o1` was -2% (inactive); that for `CCCCn1nnc(NC(=O)Cc2ccc(Cl)cc2)n1` was -3% (inactive).
The value for `Cc1ccc(C)c(Cn2c(O)c(N=NC(=S)Nc3ccccc3F)c3ccccc32)c1` was -2% (inactive); that for `CCOC(=O)c1nnsc1NC(C)=O` was -13% (inactive).
The value for `CCc1ccc(/C=C/C(=O)C2C(=O)c3ccccc3C2=O)cc1` was 49% (active); that for `CN(C(=S)NC(=O)c1ccccc1Br)C1CCCCC1` was 1% (active); that for `COC(=O)c1ccc(C(=O)NC(=S)Nc2nc3c(s2)CC(C)CC3)cc1` (stereo unspecified) was -10% (inactive).
For `Nc1ccc2oc(-c3ccccc3Cl)cc(=O)c2c1O`, the activity increase over dofetilide control, less the hit threshold was -3% (inactive).
The value for `CC(=O)NC1C(Oc2ccccc2C)OC(CO)C(O)C1O` (stereo unspecified) was -10% (inactive); that for `COc1ccc(C(C(=O)NC(C)(C)C)N(C(=O)CCC(=O)Nc2cc(C)on2)c2cccc(F)c2)cc1` (stereo unspecified) was -6% (inactive); that for `O=C(CSc1cccc[n+]1[O-])C12CC3CC(CC(C3)C1)C2` was -11% (inactive).
Consider `CC(C)c1ccc(NC(=O)C2CC3CCC2C3)cc1` (stereo unspecified), for which the activity increase over dofetilide control, less the hit threshold was -10% (inactive).
The value for `Cc1ccc(C(=O)NC(=S)N(C)Cc2ccccc2)cc1` was -3% (inactive); that for `CC(C)CNC(=S)NC(=O)c1ccc(Cl)cc1` was 19% (active).
Take `S=c1[nH]c2cc(-c3ccccc3)ccc2o1`: the activity increase over dofetilide control, less the hit threshold was 84% (active).
The value for `O=C(N/N=C/c1ccccc1[N+](=O)[O-])c1ccc(CN2CCOCC2)cc1` was -4% (inactive); that for `COC(=O)Nc1c(-c2ccccc2)nc2ccccn12` was -4% (inactive).
The value for `CC(=O)N(C1=C(N)C(=O)c2ccccc2C1=O)C(C)C` was -12% (inactive).
In the case of `Nc1cc(-c2ccc(Br)cc2)[nH]n1` it was -11% (inactive).
Regarding `CCNC(=O)C/C(C)=N/NC(=O)C(=O)Nc1ccc(CC)cc1`, the activity increase over dofetilide control, less the hit threshold was 9% (active).
The value for `CCCOC(=O)CN1C(=O)c2ccc(C(=O)OCCC)cc2C1=O` was -8% (inactive).
